# According to ChEMBL document CHEMBL1201862, “PubChem BioAssay data set” (2004):
# Hit rate of the full screen: of about 56,000 sequences, about 3,400 (6.1%) were called active. No stated cut-off is given here; in the data, active = GI50 up to about 1.1 µM and inactive = higher. These entries were drawn from the full list. Entries with a potency or affinity are not part of this list.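 Values below derive from 48-hour exposures of cells grown in 96-well plates, with endpoints linearly interpolated between the two concentrations bracketing the appropriate inhibition level. GI50: concentration for 50% inhibition of growth.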
# Test system: HOP-62
# Assay: NCI tumour cell line growth inhibition, 48 h
row,Substance,GI50 [µM]
1,"cis-Bis[[(trimethylsilyl)methyl]amino]tetrachloroplatinum(IV), CHEMBL2146191",20.6
2,"[Bis(aminomethyl)diethylsilane]tetrachloroplatinum(IV), CHEMBL2146203",1.7
3,"mu-(1,7-nanodiamine-N,N')bis-(cis-aminedichloroplatimum (II)), CHEMBL2146215",7.64
4,"CISPLATIN, CHEMBL11359",1.82
5,"[Bis(aminomethyl)dimethylsilane]tetrachloroplatinum(IV), CHEMBL2146190",6.61
6,"[Bis(aminomethyl)tetramethylenesilane]tetrachloropaltinum(IV), CHEMBL2146189",6.32
7,"[Bis(aminomethyl)dimethylsilane]dichloroplatinum (II), CHEMBL2146201",35.3
8,"[Bis(aminomethyl)tetramethylenesilane]dichloropaltinum(II), CHEMBL2146205",39.7
9,"[Bis(aminomethyl)ethylmethylsilane]tetrachloroplatinum(IV), CHEMBL2146192",4.91
10,"[Bis(aminomethyl)pentamethylenesilane]tetrachloropaltinum(IV), CHEMBL2146204",1.55
11,"[Bis(aminomethyl)pentamethylenesilane]dichloropaltinum(II), CHEMBL2146202",2.33
